The list is not random: actives were taken first. Their share in the collection is about 7.4%.
Rab9 promoter act = activators of Rab9 promoter | Huh7 Rab9 promoter-luciferase reporter, luminescence, 24 h | Potency, µM (top dose mostly 9.22 µM), inactives show at the top dose activation, negative = inhibition, usual class: activators | 2.8% of 320,000 active; also: % of control where 0% means no effect; nearly all actives have a fitted effect of over 60% in size
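Promoter activation is measured as luciferase luminescence in Huh7 cells stably transfected with a Rab9 promoter–luciferase construct, following 24 h compound exposure at 37 °C and 10 min reagent incubation at ambient temperature.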
Luc counter = counter-screen: inhibitors of Kinase-Glo firefly luciferase. Q27757. Kinase-Glo luciferase, ATP luminescence, 8 min. Potency, µM (highest dose often 38.3 µM), for inactives: top-dose activity change, negative = inhibition, most hits filed as inhibitors. 0.28% of 200,000 active. AID 1379; also: % is scaled to controls: 0 for no effect and ±100 for the full control effect; nearly all actives have a fitted effect of over 60% in size
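Luminescence was the read-out, taken after 8-minute incubation at ambient temperature. Luciferase turned over luciferin with 10 uM ATP in imidazole pH 7.2 buffer containing KCl, MgCl2, Tween 20 and BSA.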
SMN2 splice enh = SMN2 splice variant enhancement; HEK293 SMN2-luciferase splicing reporter, luminescence, 30-36 h; Potency, µM (titrated, usually from 46.1 µM), without a hit: at the highest dose activity change, positive = activation, most hits filed as activators; 2.8% of 210,000 active; AID 1458; also: % of control where 0% means no effect; nearly all actives have a fitted effect of over 55% in size
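HEK293 cells carry an SMN2 […]–luciferase reporter in which exon 7 inclusion puts luciferase in frame. Cells were plated 10-12 h before compound addition, then incubated 30-36 h at 37C. ONE-Glo luminescence was read; sodium butyrate at 4.5 mM final served as control.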
NPC1 prom act = activates the NPC1 promoter; Huh7 NPC1 promoter luciferase reporter, 24 h; Potency, µM (titrated, usually from 9.22 µM), for inactives: at the highest dose activation, most hits filed as activators; 2.4% of 320,000 active; AID 485313; also: % of control where 0% means no effect; nearly all actives have a fitted effect of over 60% in size
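Stable NPC1-promoter luciferase Huh7 line; cpd (DMSO) 24 h, 37 °C, 5% CO2; Amplite luciferase reagent 10 min RT; luminescence readout. qHTS format.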
FLuc counter = firefly luciferase modulation, counter-screen for miR-21 project; P08659; purified FLuc, Km substrates, luminescence inhibition; Potency, µM (series often up to 57.5 µM), inactives show at the top dose activity change, negative = inhibition, most hits filed as inhibitors; 6.9% of 360,000 active; AID 588342;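 also: plate controls were vehicle for no effect and reference inhibitor for full effect; nearly all actives have a fitted effect of over 55% in size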
Target sequence (P08659 whole entry, looked up): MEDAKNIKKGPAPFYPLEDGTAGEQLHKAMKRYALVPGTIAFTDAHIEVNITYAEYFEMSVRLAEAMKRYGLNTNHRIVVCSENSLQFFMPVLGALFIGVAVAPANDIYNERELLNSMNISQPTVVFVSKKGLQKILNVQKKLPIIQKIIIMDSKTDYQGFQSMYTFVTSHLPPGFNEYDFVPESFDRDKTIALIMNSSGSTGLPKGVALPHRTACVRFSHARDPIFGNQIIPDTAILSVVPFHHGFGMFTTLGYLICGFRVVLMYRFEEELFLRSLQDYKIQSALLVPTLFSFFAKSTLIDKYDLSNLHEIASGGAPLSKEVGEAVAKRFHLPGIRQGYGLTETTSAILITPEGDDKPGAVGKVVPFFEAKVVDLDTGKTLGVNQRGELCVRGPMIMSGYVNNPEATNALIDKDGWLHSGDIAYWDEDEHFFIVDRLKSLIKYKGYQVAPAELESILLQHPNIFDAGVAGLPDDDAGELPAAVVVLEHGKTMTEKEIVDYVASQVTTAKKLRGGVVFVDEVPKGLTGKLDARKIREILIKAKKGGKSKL
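Biochemical qHTS of compounds, final roughly 60 µM downward over six points, against 10 nM purified firefly luciferase using Km concentrations of substrates (10 uM D-luciferin, 10 uM ATP) in Tris acetate pH 7.5 buffer; luminescence output.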
ELG1 genotoxic = induces genotoxicity in HEK293T cells with luciferase-tagged ELG1; HEK293T ELG1-luciferase reporter, luminescence, 16 h; Potency, µM (series often up to 46 µM), inactives show top-dose activity change, positive = activation, actives largely listed as activators; 1.3% of 330,000 active; also: % of control where 0% means no effect; nearly all actives have a fitted effect of over 60% in size
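After overnight (16 hr) compound treatment at 37 °C, ELG1-luciferase HEK293T cells were lysed with ONE-Glo; luminescence quantified 30 min later at room temperature.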
Active calls of the source: *; ? = inconclusive; . = no result given; [ ] = remark or other dose. Calls follow the shape of the dose curve; as a rule, active = well fitted curve in the direction sought with a large enough effect; inconclusive = small, poorly fitted or top-dose-only effect, or another doubt; inactive = no such curve, though single readings can be large; an effect the other way counts as inactive or inconclusive. Potency is read from the fitted curve at half-maximal effect.

SMILES | Rab9 promoter act | Luc counter | SMN2 splice enh | NPC1 prom act | FLuc counter | ELG1 genotoxic
Cc1c(NC(=O)/C=C/c2cn(-c3ccccc3)nc2-c2ccccc2)c(=O)n(-c2ccccc2)n1C | -0.9% | -6.1% | -9.5% | 1.2% | 21.3µM* | -10.4%
O=C(Cc1ccc(Cl)c(Cl)c1)N/N=C/c1cccnc1 | -2.3% | . | . | 0.0% | 0.2% | -0.7%
COc1ccccc1-c1cc(C(=O)Nc2cccnc2Cl)no1 | -3.5% | . | . | -0.6% | -1.4% | 8.8%
CC(=O)Nc1ccc(-c2cn3c(n2)SCC3)cc1 | 2.82µM* | . | . | ? | ? | ?
Cc1ccc(Cn2ccc(NC(=O)c3noc4c3CCCCC4)n2)cc1 | 0.7% | -2.5% | -32.0% | 16.3% | ? | 2.0%
COc1cc(Cl)c(CN2CCCC(CO)(Cc3cccc(Cl)c3)C2)cc1OC (stereo not given) | -5.1% | . | . | 2.3% | 3.2% | -7.7%
O=C(/C=C/c1ccc(OC(F)F)cc1)Nc1cccc(S(=O)(=O)N2CCOCC2)c1 | 1.9% | . | . | 14.8% | 4.78µM* | -27.8%
COc1c(C)cc(S(=O)(=O)NCc2ccco2)c(C)c1C | -0.7% | . | . | 0.2% | -0.4% | 5.6%
Oc1[nH]c2ccccc2c1N=Nc1cccc(Cl)c1 | ? | . | . | 29.6% | 5.36µM* | ?
CS(=O)(=O)c1cccc(C(=O)OCC(=O)c2ccc3c(c2)OCCO3)c1 | 10.4% | . | . | -0.3% | 1.69µM* | 4.3%
CSc1ncccc1C(=O)Nc1nc2ccc(Oc3ccccc3)cc2s1 | 0.1% | -20.3% | 11.2% | -1.0% | 23.9µM* | -0.2%
COc1ccc(OC)c(/C=C2\Oc3cc(OCC(=O)N4CCC(C(=O)O)CC4)ccc3C2=O)c1 | -16.8% | . | . | -4.0% | -18.7% | -0.3%
COc1ccc2nc(/N=C\N(C)C)sc2c1 | ? | -8.4% | 38.6% | 23.8% | 23.9µM* | 16.2%
CS(=O)(=O)c1ccc2nc(NC(=O)c3cccs3)sc2c1 | 0.398µM* | ? | 2.24µM* | 0.398µM* | 0.675µM* | 0.92µM*
COc1ccc(-n2ncc3c(NC(C)(C)CO)ncnc32)cc1 | . | . | . | . | 4.78µM* | .
Cc1ccc(C(=O)CSc2nnc(N)s2)c(C)c1 | 2.51µM* | -0.6% | 15.8µM* | 3.16µM* | 16.9µM* | 14.6µM*
CC1CCN(S(=O)(=O)c2ccc3c(c2)c(=O)c(C(=O)NCCc2ccccc2)cn3C)CC1 | . | . | 1.5% | . | 1.8% | .
c1ccc2[nH]c(NN=C3CCCCCC3)nc2c1 | 3.55µM* | ? | 11.2µM* | 9.9% | 3.38µM* | ?
CCCCc1ccc(-c2nc(NC(=O)C3C4CCC(O4)C3C(=O)O)sc2C)cc1 (stereo not given) | 12.3% | -1.6% | -13.0% | 15.8% | 21.3µM* | 16.4µM*
Cc1cc2cc(NC(=O)c3ccco3)ccc2[nH]1 | ? | -7.7% | 27.5% | ? | 15.1µM* | 14.2%
Cc1ccc(OCC(O)C(C)NC(C)C)c2c1CCC2 (stereo not given) | . | -3.2% | -26.5% | . | . | .
Oc1cccc(NC(=S)N=Nc2c(O)[nH]c3ccccc23)c1 | 22.4% | . | . | 16.0% | 19µM* | ?
Nc1ccc(OCCc2ccccc2)cc1 | ? | . | . | ? | -12.1% | 17.4%
O=C(NCCc1ccccc1)C1CCC(=O)N(Cc2ccc(Cl)cc2)C1 (stereo not given) | 0.4% | . | . | 3.9% | -2.5% | 1.7%
O=C(Nc1nc(-c2ccccc2)ns1)c1ccc(Cl)cc1 | . | . | . | . | -6.4% | .
SMILES | Rab9 promoter act | Luc counter | SMN2 splice enh | NPC1 prom act | FLuc counter | ELG1 genotoxic
COc1ccc(-n2nc(C(=O)N(C)c3cc(Cl)ccc3OC)c3c4ccccc4n(C)c3c2=O)cc1 | . | . | -2.8% | . | 0.2% | .
CCN(C(=O)COC(=O)c1cn(-c2ccccc2)nc1-c1ccccc1)C1CCS(=O)(=O)C1 (stereo not given) | -0.8% | 0.5% | 10.5% | -3.4% | 23.9µM* | 4.8%
CCOC(=O)c1cnc(Nc2nc3ccccc3o2)nc1CSC(=S)N(CC)CC | 13.4% | -1.5% | -7.2% | 7.7% | -11.1% | 0.4%
c1ccc(CO[C@H]2NCCN2Cc2ccccc2)cc1 | . | -5.3%[7.66 µM] | 0.0%[9.22 µM] | . | . | .
O=c1c2c3c(sc2ncn1/N=C/c1ccncc1)CCCC3 | 0.2% | -1.5% | 3.6% | -0.1% | ? | -2.0%
Cc1[nH]c2ccccc2c1/C=N/NS(=O)(=O)c1ccccc1 | -2.4% | 0.1% | -1.1% | -1.6% | -10.3% | -2.4%
CCOc1ccc(N=C(/C(C(=O)C(=O)N2CCOCC2)=C(\O)c2ccccc2)c2ccccc2)cc1 | ? | -8.1% | 12.6µM* | ? | ? | ?
COc1ccccc1N(C)S(=O)(=O)c1ccc(Cl)c(C(=O)NNC(=O)c2ccccc2O)c1 | -2.0% | . | . | 11.2% | 16.9µM* | -7.2%
CN(C)S(=O)(=O)c1cccc(NC(=O)COC(=O)CCOc2ccccc2)c1 | 6.5% | -1.0% | -11.9% | -6.6% | -19.2% | 5.9%
COC(=O)C(CCSC)NC(=O)c1cc2c(n(-c3ccccc3)c1=O)CC(C)(C)CC2=O (stereo not given) | -0.4% | 1.0% | -3.7% | -1.1% | -1.4% | 0.2%
Cc1cc(C)c2nc(NNC(=O)c3cc(=O)c4ccccc4o3)sc2c1 | 14.8% | . | . | 1.3% | 13.5µM* | 3.5%
COc1cccc(-c2noc(COc3ccccc3Cl)n2)c1 | . | . | ? | . | 10.7µM* | .
CCOC(=O)Cc1nnc(NC(=O)c2ccccc2OC)s1 | -32.6% | -5.0% | -7.8% | 6.7% | 16.9µM* | 12.7%
COc1ccc(/C=N/Nc2ccc(C(=O)O)cc2)cc1Br | ? | ? | -79.7% | ? | 0.675µM* | ?
O=C(Oc1cccc(Cl)c1)N1CCOCC1 | -1.1% | . | . | 0.0% | -1.9% | -1.4%
Cc1cc(C)c2oc(-c3ccc(C)c(NC(=S)NC(=O)/C=C/c4ccco4)c3)nc2c1 | 9.3% | 7.2% | 15.9% | 2.7% | ? | -0.1%
COC(=O)c1ccccc1NC(=O)Cn1nnc2sc(-c3ccccc3)cc2c1=O | . | . | -5.8% | . | -1.9% | .
O=c1oc2ccccc2c(O)c1/C=N/c1nc(-c2ccc(O)c(O)c2)cs1 | . | -3.3%[7.66 µM] | -3.7%[9.22 µM] | . | . | .
Cc1cc(C)c(C#N)c(SCc2nc3ccccc3[nH]2)n1 | ? | -2.3% | 10µM* | 17.2% | ? | 23.1µM*
COc1ccc(OC)c(NC(=O)c2cc(C3CC3)nc3c2c(C)nn3-c2ccc(C)cc2)c1 | . | . | . | . | 2.0% | .
CCc1ccccc1NC(=O)c1cnn(-c2ccccc2)c1C | 20.9% | . | . | 0.0% | ? | -2.9%
COc1cccc(/C=N/NC(=O)c2ccoc2C)c1O | -1.5% | . | . | 8.3% | 8.49µM* | 20.6µM*
O=C(Nc1cccc(-c2ccc(N3CCOCC3)nn2)c1)c1ccc(F)cc1F | 2.82µM* | . | . | 2.82µM* | 1.07µM* | ?
CCc1cc2c(=O)oc(-c3ccc(F)cc3)nc2s1 | 11.5% | . | . | 2.4% | 4.78µM* | 1.2%
CC(C)(C)C(=O)OCc1nc(-c2ccc(Cl)cc2)cs1 | 4.47µM* | . | . | 3.55µM* | 1.2µM* | ?
CCN(CC)C(=O)CSc1nc(-c2ccc(C)cc2)nc2c1Cc1c(CO)cnc(C)c1O2 | . | . | . | . | -7.7% | .

Screens: PubChem, National Center for Advancing Translational Sciences (NCATS)
